# Experimental data from the supplement of paper PMC6555819.
# Test system: PPARg DBDmut:RXRa IVT, anti-PPARg (DBD mutation: PPARg1 K132A/R137A, NR concentration 270 nM, RXRa partner concentration 90 nM)
# Assay: PBM binding z-score (relative to random genomic background probes); higher = stronger binding; sequences stand for … in GC…GCGATTGACAGCGTAGAATGAAGG
# Method in brief: (§1)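 Scanned fluorescence from custom Agilent 4×180K protein-binding microarrays was regression-normalized. Binding z-scores use random background probes as reference. Ligand-free nuclear receptor dimers were incubated on the arrays for 1 h and detected with antibodies against each partner (one per run).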
row,Sequence,PBM binding z-score
1,GCTAGTTGGTCAGTAAATGGTCACACACCGGTCG,0.157
2,AGCTCTAGGTAAAAGTTCAGTGAATCCCGAGGAT,-0.0694
3,TAGCCTAGGTCATTCAGGGGCCAGTATGGAAAGC,0.514
4,TAGCCTAGGTCATAGGCCAGTATACCACGCGAAC,0.284
5,CAATCTAGGTCAAAGGTCAAAGTCGAGCCAACCA,3.79
6,AGACAAAGTTCAGGACGAGGTAACGTAAAGCACG,0.472
7,CCTGCTAGTTCATGGTCAGCTAATCTACAGTATG,-0.434
8,TCTCGGAGGACACGAAAAGTCAGAGCTCGACATC,-0.679
9,TGACTGAGGTTAAAGATCAGGGAACGTGGCGTCG,0.314
10,TATACAGGGTCTAAGGCCAGAGTACGAATGTCGA,0.973
11,ATCTGTAGGTTATCGGGTCATTCAGTTTGCGCAT,1.81
12,GCTGCTCGGTCAACTGATGGTCAGCTAAAGCTCG,-0.981
13,CCTTACAGGTCACGAGGTTATAGCACGACGAGCG,1.32
14,GCTGCTAGGTCGACTGATGGTCAGCTAAAGCTCG,-1.49
15,TAGCCTAAGTCATGGGCCAGTATACCACGCGAAC,-0.174
16,CAAACTAGGTCAAAGGTCAAAGCCGAGCCAACCA,2.64
17,TCTAGTTGGTCAAAGGCCACACACTCGAAATGCG,0.393
18,AGATTGAGGTTACCAAAGATCAGGGAAACGCTTG,0.865
19,CCTAGCAGGCCACGGTCACTCAAGCATTTCGCTT,-0.92
20,AGAATGAGGTTACCAGAGATCAGGGAAACGCTTG,1.02

row,Sequence,PBM binding z-score
1,CCTACTGGGCCAATGTCATTGATCAGTCAAAGCA,-0.0732
2,CCTACTGGGCCAACAAGGTCATTGATGCCGATAA,-0.0965
3,CCTACTGGGCGATTCAGAGGTCATTGATCATATG,-1.35
4,CGTCCAACGTCAGCAGGTCAGTGAAAGCGACGTG,-0.345
5,GGTACGAGGGCAAAGTTGATAGCATCTGTCGACG,0.0227
6,CCTAGTTGGTCAAGGTCTCACACGCTATAGGTAC,-0.0151
7,ATATGTAGGTTACATCCGGGTCTTTCAGGCTATG,1.99
8,AGTCAAAGTTCAGTAGGTAACGTAAGATTCAGCT,0.804
9,CAAACTAGGTCACGAAAGGTCAAATTCGAATGAC,3.89
10,CATACAGGGTAAGCTAGGCCAGAGTAGGGACGGC,-0.00431
11,CCTGCTAGTTCAATGGTCAGCTAAAGCAGCTCGC,-0.548
12,CCTAGTTGGTCAGGTGGTCACACACCGGATATGA,-0.00343
13,TAGCCTAGGTCATTGGACCAGTATAGTACGCATC,0.686
14,CCTGCTAGGTCAATGGTCAGCTAAAGCAGCTCGC,-1.03
15,GCTGCTAGGTCAACTGATGGTCAGCTAGAGCTCG,-0.00234
16,ATCGAAAGGTGGACGAGGTGAGTATACACCGTTT,0.496
17,CCCGCTAGGTCATGGTCAGCTAATCTACAGTATG,-0.299
18,CCAGACAGGTGAAAGGTAACTCACTCTGGTACGC,-0.16
19,CCTAGCAGACCAATCTGGGTCACTCAAGGCTTGA,0.573

# Test system: PPARg DBDmut IVT, anti-PPARg (DBD mutation: PPARg1 K132A/R137A, NR concentration 270 nM)
# Assay: as above
# Method in brief: as §1
row,Sequence,PBM binding z-score
1,GCTAGTTGGTCAGTAAATGGTCACACACCGGTCG,0.192
2,AGCTCTAGGTAAAAGTTCAGTGAATCCCGAGGAT,0.333
3,TAGCCTAGGTCATTCAGGGGCCAGTATGGAAAGC,-0.26
4,TAGCCTAGGTCATAGGCCAGTATACCACGCGAAC,-0.111
5,CAATCTAGGTCAAAGGTCAAAGTCGAGCCAACCA,6.44
6,AGACAAAGTTCAGGACGAGGTAACGTAAAGCACG,0.977
7,CCTGCTAGTTCATGGTCAGCTAATCTACAGTATG,-0.632
8,TCTCGGAGGACACGAAAAGTCAGAGCTCGACATC,-0.502
9,TGACTGAGGTTAAAGATCAGGGAACGTGGCGTCG,0.079
10,TATACAGGGTCTAAGGCCAGAGTACGAATGTCGA,0.725
11,ATCTGTAGGTTATCGGGTCATTCAGTTTGCGCAT,1.76
12,GCTGCTCGGTCAACTGATGGTCAGCTAAAGCTCG,-0.237
13,CCTTACAGGTCACGAGGTTATAGCACGACGAGCG,1.39
14,GCTGCTAGGTCGACTGATGGTCAGCTAAAGCTCG,-1.06
15,TAGCCTAAGTCATGGGCCAGTATACCACGCGAAC,-0.856
16,CAAACTAGGTCAAAGGTCAAAGCCGAGCCAACCA,1.45
17,TCTAGTTGGTCAAAGGCCACACACTCGAAATGCG,0.329
18,AGATTGAGGTTACCAAAGATCAGGGAAACGCTTG,-0.0178
19,CCTAGCAGGCCACGGTCACTCAAGCATTTCGCTT,-1.29
20,AGAATGAGGTTACCAGAGATCAGGGAAACGCTTG,-0.0941

row,Sequence,PBM binding z-score
1,CCTACTGGGCCAATGTCATTGATCAGTCAAAGCA,-0.746
2,CCTACTGGGCCAACAAGGTCATTGATGCCGATAA,-0.198
3,CCTACTGGGCGATTCAGAGGTCATTGATCATATG,-0.572
4,CGTCCAACGTCAGCAGGTCAGTGAAAGCGACGTG,-1.13
5,GGTACGAGGGCAAAGTTGATAGCATCTGTCGACG,-1.04
6,CCTAGTTGGTCAAGGTCTCACACGCTATAGGTAC,0.765
7,ATATGTAGGTTACATCCGGGTCTTTCAGGCTATG,3.12
8,AGTCAAAGTTCAGTAGGTAACGTAAGATTCAGCT,1.29
9,CAAACTAGGTCACGAAAGGTCAAATTCGAATGAC,2.38
10,CATACAGGGTAAGCTAGGCCAGAGTAGGGACGGC,-0.34
11,CCTGCTAGTTCAATGGTCAGCTAAAGCAGCTCGC,-1.19
12,CCTAGTTGGTCAGGTGGTCACACACCGGATATGA,-0.318
13,TAGCCTAGGTCATTGGACCAGTATAGTACGCATC,-0.0362
14,CCTGCTAGGTCAATGGTCAGCTAAAGCAGCTCGC,-1.12
15,GCTGCTAGGTCAACTGATGGTCAGCTAGAGCTCG,0.522
16,ATCGAAAGGTGGACGAGGTGAGTATACACCGTTT,0.266
17,CCCGCTAGGTCATGGTCAGCTAATCTACAGTATG,-0.741
18,CCAGACAGGTGAAAGGTAACTCACTCTGGTACGC,0.145
19,CCTAGCAGACCAATCTGGGTCACTCAAGGCTTGA,-0.876
